Consider 39 compounds from PubChem BioAssay AID926 (National Center for Advancing Translational Sciences (NCATS), 2007).

Assay [1] is described as follows: qHTS Assay for Agonists of the Thyroid Stimulating Hormone Receptor. The settings on record: HEK293-CNG-TSHR cells, membrane potential dye, cAMP; measured here: parental cells max response. An excerpt: (§1) NIH Chemical Genomics Center [NCGC]
(§2) NIH Molecular Libraries Screening Centers Network [MLSCN]
(§3) PI Name: Dr. Marvin Gershengorn, NIH
(§4) Thyroid Stimulating Hormone Receptor
(§5) TSH is an alpha/beta heterodimeric glycoprotein hormone secreted from the anterior pituitary gland which belongs to the glycoprotein hormone family. The actions of TSH are mediated by a seven-transmembrane receptor, which upon TSH binding couples preferentially to the G-alpha (s) protein (Gs), resulting in activation of adenylate cyclase and increase in cyclic adenosine 3', 5' monophosphate (cAMP). The TSH receptor (THSR) is mainly expressed in thyroid follicular cells and regulates their growth and function. Recombinant TSH is used to activate TSHR in patients with thyroid cancer receiving thyroid hormone suppression therapy and to screen for residual tumor after surgery, but it is expensive and must be administered intramuscularly. An orally active small molecule TSHR agonist would serve as an invaluable research tool for studying TSHR pharmacology and physiology, and would have multiple advantages in therapeutic settings. However, no selective small molecule agonist of the TSH receptor exists, and no small molecule screen for TSHR agonists has ever been reported.
(§6) This cell based assay utilized a cyclic nucleotide gated ion channel (CNG) as a biosensor for cAMP induction by potential TSHR agonists.
(§7) HEK 293 cells stably expressing the TSHR as well as a modified CNG were purchased from BD biosciences. Stimulation of cAMP production causes the CNG to open and subsequent membrane depolarization to occur. A fluorescent membrane potential dye (BD biosciences) was utilized to detect cAMP stimulation in TSHR cells.
(§8) The cells were maintained in DMEM medium (Invitrogen) containing 10 % FBS (Hyclone), 100 units/ml Penicillin, 100 ug/ml Streptomycin (Invitrogen), and 250 ug/ml Geneticin (Invitrogen) and 1 ug/ml Puromycin (Invitrogen) at 37C in 5% CO2. HEK 293 cells expressing CNG but without TSHR (parental cells) were used in concert to control for compounds signaling through endogenous receptors and targets of HEK 293 cells.
(§9) NCGC Assay Protocol Summary:
(§10) High Throughput Screening. Freshly passaged cells (TSHR or parental) were dispensed into 1536-well assay plates at 4 ul/well in DMEM containing phenol red (Invitrogen), 10% FCS (Hyclone), and 100 units/ml Penicillin, 100 ug/ml Streptomycin (Invitrogen) and incubated at 37 C with 5% CO2 for 20 to 36 hrs before the robotic screening. The screen was initiated by addition of 4 ul/well membrane potential dye containing 100 uM RO 20-1724 (Sigma Aldrich), followed by 60 min incubation at room temperature to allow for dye equilibration across the cell membrane. 23 nl/well compound or control was then added to the assay plates, which were incubated for additional 30 min before reading a Envision fluorescence plate reader (Perkin Elmer) in bottom-read mode for fluorescence intensity (emission at 590 nm).
(§11) Keywords: Thyroid-stimulating hormone TSH, TSHR, TSHR agonist, quantitative high throughput screening, qHTS, HTS, probe identification, CNG, cAMP, cyclic nucleotide gated ion channel PubChem

Assay [2] addresses Thyrotropin receptor (Homo sapiens) (UniProt P16473). The assay is described as above. Particulars: HEK293-CNG-TSHR cells (CNG channel as cAMP sensor), membrane potential dye, cAMP; series mostly up to 57.1 µM.
Excerpt: as §1, §2, §3, §4, §5, §6, §7, §8, §9, §10, §11

About 350 (0.48%) of roughly 73,000 compounds were called active. Not shown: some 17% with an inconclusive outcome. Calls follow the shape of the dose curve; as a rule, active = well fitted activation curve with a large enough effect in the main read-out, with a control signal flat (not every such curve was filed as active); inconclusive = small, poorly fitted or top-dose-only effect, or a change in a side signal; inactive = no such curve, though single readings can be large or run the other way; reference of the percent scale not stated here. The entries come from a sample that favours actives as a whole.
Potency is read from the fitted curve at half-maximal effect.

Chain of Thyrotropin receptor (Homo sapiens) (P16473 whole entry, looked up): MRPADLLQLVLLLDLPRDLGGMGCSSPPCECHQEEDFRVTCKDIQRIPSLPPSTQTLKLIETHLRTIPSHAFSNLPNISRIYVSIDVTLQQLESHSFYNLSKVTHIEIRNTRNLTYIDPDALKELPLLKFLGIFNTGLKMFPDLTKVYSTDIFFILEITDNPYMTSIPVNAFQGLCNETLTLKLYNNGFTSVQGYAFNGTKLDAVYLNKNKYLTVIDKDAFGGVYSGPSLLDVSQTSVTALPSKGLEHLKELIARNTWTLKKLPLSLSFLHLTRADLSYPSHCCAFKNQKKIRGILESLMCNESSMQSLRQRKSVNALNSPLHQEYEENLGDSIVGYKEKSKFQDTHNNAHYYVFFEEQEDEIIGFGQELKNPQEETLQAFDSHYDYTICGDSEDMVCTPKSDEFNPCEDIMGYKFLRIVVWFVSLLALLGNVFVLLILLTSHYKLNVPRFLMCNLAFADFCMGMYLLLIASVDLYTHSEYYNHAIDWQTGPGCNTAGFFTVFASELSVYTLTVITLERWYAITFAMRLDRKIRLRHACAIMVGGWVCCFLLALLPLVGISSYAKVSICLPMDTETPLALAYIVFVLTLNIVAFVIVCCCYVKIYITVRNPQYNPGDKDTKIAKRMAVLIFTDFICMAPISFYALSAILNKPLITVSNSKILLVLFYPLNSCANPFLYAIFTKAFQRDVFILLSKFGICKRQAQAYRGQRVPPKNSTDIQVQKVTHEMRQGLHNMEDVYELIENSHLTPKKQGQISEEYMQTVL

On to `C#CCC(C(=O)OC)(C(=O)OC)C(C[N+](=O)[O-])c1ccccc1` (stereo not drawn), for which the activation is -0.955% in assay [1] and 7.7% [at 11.4 µM] (inactive) in assay [2].
Consider `C[C@@H]1O[C@@H](O[C@@H]2[C@@H](O)[C@H](OCCc3ccc(O)c(O)c3)O[C@H](CO[C@@H]3O[C@H](CO)[C@@H](O)[C@H](O)[C@H]3O)[C@H]2OC(=O)/C=C/c2ccc(O)c(O)c2)[C@H](O)[C@H](O)[C@H]1O`, for which the activation in assay [1] amounted to 23.7%. For the same compound, the Potency entry in assay [2] was “inactive”.
As to `CCOC(=O)[C@]1(C(/C=C/c2ccco2)NC(=O)OC)CCCC1=O` (stereo partly drawn), the activation is 0.322% in assay [1] and 14% [at 11.4 µM] (inactive) in assay [2].
Turning to `COc1ccccc1CN1CC2(CCN(S(=O)(=O)c3ccccc3)CC2)C1`, in assay [1], the activation is 7.71%. Besides, the Potency result in assay [2] is “inactive”.
For `CCCCCCN(C(=O)CCCCCN1C(=O)NC(c2ccc(C(F)(F)F)cc2)C(C(=O)OCc2ccccc2)=C1C)C(C(=O)NCCCC)c1ccc(OCC(=O)OC)c(C(=O)OC)c1` (stereo not drawn), the activation in assay [1] came out at 18.9%. In addition, the Potency entry in assay [2] is “inactive”.
For `CCCC[C@@H]1C[C@H]1C(NC(=O)c1ccc(-c2ccccc2)cc1)c1ccc(-c2ccccc2)cc1` (stereo partly drawn) the same measures were 1.42% and “inactive”.
Turning to `CC1CCCCN1CCCNC(=O)c1ccc(-n2c(=O)c(=O)[nH]c3ccccc32)cc1` (stereo not drawn), the activation in assay [1] amounted to -4.46%. Besides, in assay [2], the Potency entry is “inactive”.
For `BrC1C(Br)C(Br)C(Br)C(Br)C1Br` (stereo not drawn) the same measures were 2.31% and “inactive”.
On the same counts, the results for `O=C(Cn1nnc(-c2ccccc2)n1)NCc1ccc2c(c1)OCO2` are 12.1% and “inactive”.
In the case of `O=c1c(-c2ccc(F)c(F)c2)nc2cncnc2n1-c1ccccc1`, the activation in assay [1] was 19.9%. Further, in assay [2], the Potency result is “inactive”.
For `CCOC(=O)c1cccc(NC(=O)C2CCCN(S(=O)(=O)c3cnc[nH]3)C2)c1` (stereo not drawn) the same measures were 5.88% and “inactive”.
For `CN1CCN(Cc2nc3c(c(=O)n(C)c(=O)n3C)n2Cc2cccc3ccccc23)CC1` the same measures were 2.12% and “inactive”.
Consider `C/C(CCN1CCCCc2nc(C)c(C)cc21)=N\O[C@@H](C)c1cn([C@@H]2COC[C@@H]2O)nn1`, for which the activation in assay [1] was 6.27%; in assay [2] it was 4.59% [at 11.4 µM] (inactive).
In the case of `CO/N=C\[C@@H](C)[C@H](OCc1ccccc1)C(C)C`, the values for the activation in assay [1] and in assay [2] were -0.643% and 16.8% [at 11.4 µM] (inactive), respectively.
In the case of `CO[C@H]1COC(=O)[C@@H](C)NC(=O)C/C=C\[C@@H](C)[C@H](OC)COC(=O)C/C=C\[C@@H]1C`, the activation was 2.45% in assay [1] and -73.4% [at 11.4 µM] (inactive) in assay [2].
On the same counts, the results for `C=CCOC(=O)C(C(C)=O)C(NC(=O)OC)c1ccccc1` (stereo not drawn) are 4.24% and -0.17% [at 11.4 µM] (inactive).
On to `C[C@@H]1/C=C\CC(=O)OC[C@H]2O[C@@H](C=C[C@@H]2O)[C@H](C)/C=C\CC(=O)OC[C@H]2O[C@H]1C=C[C@@H]2O`, for which the activation in assay [1] is -6.65%; in assay [2] it was -3.42% [at 11.4 µM] (inactive).
On the same counts, the results for `O=C1[C@H]2[C@H]3[C@H](O)[C@H](O)C/C(=N/OCc4ccccc4)[C@H]3CC[C@@H]2C(=O)N1Cc1ccccc1` are -2.25% and -22.5% [at 11.4 µM] (inactive).
`CCCCCCn1c(SCC(=O)c2ccccc2)nc2c1c(=O)[nH]c(=O)n2C`: the results for the activation in assay [1] and in assay [2] were -2.08% and 3.88% [at 11.4 µM] (inactive), respectively.
For `COc1cccc(-c2nnc(N(C)C(=O)c3ccno3)s2)c1`, the activation in assay [1] is 11%; in assay [2], -1% [at 11.4 µM] (inactive).
For the compound `Cc1noc(C)c1-c1nc(Nc2ccccc2)c2ccccc2n1`, the activation in assay [1] was determined as -3.31%. In addition, the Potency entry in assay [2] is “inactive”.
For `COC(=O)C1(C)C=CCN1C(=O)c1ccccc1` (stereo not drawn) the same measures were 22% and “inactive”.
On the same counts, the results for `CCOc1ccc(-c2nnn(CC(=O)N3CCN(c4ccc(OC)cc4)CC3)n2)cc1OCC` are -8.4% and “inactive”.
As to `O=C(Cn1nnc2ccccc2c1=O)Nc1cc(C(F)(F)F)ccc1N1CCOCC1`, in assay [1], the activation is 17.2%. In assay [2], the Potency entry is “inactive”.
On the same counts, the results for `COc1ccc(-c2n[nH]c(C)c2-c2ccc(OC)c(OC)c2)c(O)c1` are 11.3% and 5.01 µM (active).
Regarding `C#CCCCCCCCCCCCCCCCC(=O)O`, the activation in assay [1] was 7.8%. Besides, the Potency result in assay [2] is “inactive”.
For `O=C(C1CCN(CC2CCCCC2)CC1)N1CCCC1` the same measures were 16.6% and “inactive”.
`O=C(Cc1nn[nH]n1)NCCC1=CCCCC1`: the activation in assay [1] came out at 15.8%. Moreover, the Potency entry in assay [2] was “inactive”.
For `Cc1ccc2c(c1)sc1ncc(NC(=O)c3ccccc3)c(=O)n12` the same measures were 11.7% and “inactive”.
On the same counts, the results for `O=C(O)c1ccc(Cl)c(S(=O)(=O)Nc2ccccc2Cl)c1` are 5.29% and “inactive”.
On the same counts, the results for `O=C(CC1(O)C(=O)N(CN2CCOCC2)c2ccccc21)c1ccccc1` (stereo not drawn) are 1.28% and “inactive”.
For the compound `CC(C)[C@@H](OCc1ccccc1)[C@H](C)/C=N\OC[C@@H](C)[C@H](OCc1ccccc1)C(C)C`, the activation in assay [1] is 2.03%; in assay [2] it was 1.85% [at 11.4 µM] (inactive).
With `c1nc(COc2nsnc2N2CCOCC2)cs1`, the activation in assay [1] is -7.01%. Also, the Potency result in assay [2] was “inactive”.
As for `Cc1ccc(CCn2c3c(c4ccccc42)CN(C)CC3)cn1`, the activation in assay [1] turned out to be 19.4%. In addition, in assay [2], the Potency result is “inactive”.
For `C1CCC2OC2C1` (stereo not drawn) the same measures were 21.9% and “inactive”.
For `O=P(c1cccs1)(c1cccs1)c1cccs1` the same measures were 29% and 0.631 µM (active).
On the same counts, the results for `O=C(Cn1cc2c(n1)CCCCC2)NCCN1CCOCC1` are 1.85% and “inactive”.
In the case of `CC(C)c1ccc2c([Si](C)(C)C)c3c(nc2c1)-c1cccc(=O)n1C3`, the activation in assay [1] is 2.88%. In assay [2], the Potency result was “inactive”.
With `COc1ccc(COC(=O)N/N=C2/C[C@@H](O)[C@@H](O)[C@@H]3[C@@H]4C(=O)N([C@@H](C)c5ccccc5)C(=O)[C@H]4CC[C@@H]23)cc1`, the values for the activation in assay [1] and in assay [2] were -0.62% and 0.427% [at 11.4 µM] (inactive), respectively.
